Shown are actives, neighbours in structure and some others; about 3.8% of the full set was active somewhere.
PLK1 PBD inh = inhibitors of human PLK1 polo-box domain binding. P53350. Plk1 PBD binding of FITC phosphopeptide, fluorescence polarization. Potency, µM, for inactives: max response, negative = inhibition, most hits filed as inhibitors. 360,000 tested, 2.8% active. AID 720504; further: potency means the concentration at half of the fitted maximal effect; series mostly up to about 57 µM; on the % scale 0 is the no-effect control and ±100 the full control effect; nearly all actives have a fitted effect of over 65% in size
hERG WT inh = KCNH2 (human, wildtype) channel inhibition. 340,000 tested, 0.37% active. AID 720551. U2OS, BacMam KCNH2, thallium flux FluxOr; hits give low values. Q12809. activity change, % at 1.84 µM;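 active means maximum activity change below -70%; inconclusive means maximum activity change between -70% and -50%; inactive means maximum activity change above -50%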; further: on the % scale 0 is the no-effect control and ±100 the full control effect
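U2OS cells were transduced with wild-type KCNH2 virus (2.03 x 10^8 / mL) for 4 h at room temperature, then cultured overnight at 37 C. Thallium flux was read with FluxOr dye. Rate constants were normalized to DMSO controls.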
MBNL1 CUG block = inhibitors of human MBNL1 binding to CUG repeat RNA. 280,000 tested, 0.036% active. Q9NR56. TR-FRET MBNL1-His/biotin-(CUG)12 binding, 665/545 ratio. AID 2675. Potency, µM (titrated, usually from 57.5 µM), inactives show top-dose activity change, negative = inhibition, most hits filed as inhibitors; active means well fitted inhibition curve with a large enough effect in the signal ratio, with a control signal flat, not every such curve was filed as active; inconclusive means small, poorly fitted or top-dose-only effect, or effect the other way, or a change in a side signal; inactive means no such curve, though single readings can be large or run the other way; the % refers to the signal ratio; further: potency means the concentration at half of the fitted maximal effect; on the % scale 0 is the no-effect control and ±100 the full control effect
Target sequence (Q9NR56 whole entry, looked up): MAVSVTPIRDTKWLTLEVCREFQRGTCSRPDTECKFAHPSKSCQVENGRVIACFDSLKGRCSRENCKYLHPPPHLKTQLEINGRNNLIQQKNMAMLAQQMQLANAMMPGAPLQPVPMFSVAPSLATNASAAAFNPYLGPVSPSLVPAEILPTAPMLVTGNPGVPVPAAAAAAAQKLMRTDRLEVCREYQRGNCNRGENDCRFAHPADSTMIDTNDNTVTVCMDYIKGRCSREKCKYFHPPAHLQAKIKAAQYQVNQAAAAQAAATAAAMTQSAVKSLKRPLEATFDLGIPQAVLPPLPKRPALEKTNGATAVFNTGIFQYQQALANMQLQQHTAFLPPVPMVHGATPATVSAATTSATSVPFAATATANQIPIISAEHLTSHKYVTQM
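MBNL1-His + Biotin-(CUG)12, cpd titration 92 nM–58 uM; Tb anti-His Ab 0.055 ng/ul, SA-XL665 5 nM (final); 60 min RT; ratiometric 665/545 nm, Ex 340 nm; normalized to buffer and full-complex controls.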
KCNH2 3.1 inh = blocks the human KCNH2 3.1 channel isoform | activity change, % (tested at about 1.8 µM) | U2OS KCNH2 3.1, thallium flux FluxOr; hits give low values | AID 720553 | 340,000 tested, 0.95% active;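 active means maximum activity change below -70%; inconclusive means maximum activity change from -70% to -50%; inactive means maximum activity change above -50%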;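 further: thallium influx rate constant from kinetic fluorescence after stimulation buffer; on the % scale 0 is the no-effect control and ±100 the full control effect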
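Thallium flux read-out: FluxOr dye with Red40 quencher in HBSS/HEPES, 45 min at RT. Rate constants from kinetic reads were normalized to positive and negative DMSO controls. Cells: U2OS virally expressing the 3.1 isoform.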
CBFb-RUNX1 inh = inhibitors of human CBF-beta and RUNX1 interaction. Potency, µM (series often up to 59.8 µM), without a hit: at the top dose activity, negative = inhibition, most hits filed as inhibitors. Q01196+Q13951. 230,000 tested, under 10 active. AlphaScreen CBFb-His/RUNX1-biotin binding, biochemical. AID 1477; further: % of control where 0% means no effect
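Read-out: AlphaScreen. Format: His-CBF-beta with biotinylated RUNX1 (30 nM each) preincubated 20 min, compound 15 min, Ni-chelate plus streptavidin beads 90 min; room temperature throughout.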
VDR inhibitor = inhibitors of human vitamin D receptor | VDR-SRC2-3 peptide fluorescence polarization, 2 h | Potency, µM, inactives show max response, negative = inhibition, hits mostly inhibitors | 400,000 tested, 0.93% active | AID 504847; further: potency means the concentration at half of the fitted maximal effect; on the % scale 0 is the no-effect control and ±100 the full control effect
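After 23 nl compound addition and a short centrifugation, plates sat for 2 hours at ambient temperature; polarization of fluorescence then indicated loss of VDR binding to peptide SRC2-3.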
MBNL1 TRFRET = MBNL1-poly(CUG) RNA binding inhibition confirmed. shares compounds with MBNL1 CUG block. TR-FRET MBNL1-His / biotin-(CUG)12 binding, 60 min. Potency, µM (highest dose often 57.6 µM), for the others: at the highest dose activity change, negative = inhibition, actives largely listed as inhibitors. 140 tested, 50% active. AID 493199
MBNL1 AlphaScrn = confirmation of MBNL1-(CUG)12 RNA binding inhibitors, orthogonal format. shares compounds with MBNL1 CUG block. 140 tested, 30% active. AID 493205. Potency, µM (top dose mostly 57.7 µM), for the others: at the top dose activity, negative = inhibition, usual class: inhibitors. AlphaScreen MBNL1-His / biotin-(CUG)12 binding
Menin-MLL HTRF = hit in HTRF counterscreen for MBNL1-poly(CUG) binding inhibitors | shares compounds with MBNL1 CUG block | His-Menin/biotin-MLL peptide TR-FRET counterscreen | Potency, µM (highest dose often 57.6 µM), inactives show top-dose activity, negative = inhibition, most hits filed as inhibitors | 120 tested, 20% active | AID 651843
VDR inh confirm = confirmation of human vitamin D receptor inhibitors; shares compounds with VDR inhibitor; 840 tested, 89% active; AID 602199; VDR-coactivator inhibition assay, qHTS confirmation; Potency, µM, actives largely listed as inhibitors; further: potency means the concentration at half of the fitted maximal effect
VDR FP = blocks human VDR-coactivator binding in fluorescein assay | VDR-coactivator binding, fluorescein fluorescence polarization | AID 602200 | 840 tested, 48% active | Potency, µM (series often up to 57.1 µM), for inactives: at the top dose activity change, negative = inhibition, hits mostly inhibitors | shares compounds with VDR inhibitor; further: potency means the concentration at half of the fitted maximal effect
VDR bla reporter = VDR (human) inhibition, cell-based beta-lactamase validation; 840 tested, 23% active; shares compounds with VDR inhibitor; Potency, µM (doses to about 46.1 µM), for inactives: top-dose activity change, negative = inhibition, usual class: inhibitors; VDR beta-lactamase reporter cells, FRET ratio; cells co-treated with VDR agonist LG190178; further: potency means the concentration at half of the fitted maximal effect; on the % scale 0 is the no-effect control and ±100 the full control effect
VDR viability = counter-screen for vitamin D receptor inhibitors: cytotoxicity | shares compounds with VDR inhibitor | Potency, µM (highest dose often 48.3 µM), for inactives: at the top dose activity change, negative = cytotoxicity, hits mostly cytotoxic | cytotoxicity counter-screen, cell viability, qHTS | AID 602204 | 840 tested, 18% active;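 further: potency means the concentration at half of the fitted maximal effect; plate controls were DMSO for no effect and high-concentration cycloheximide for full effect; nearly all actives have a fitted effect of over 75% in size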
The depositor's hits bear a star; ? = inconclusive; / = no result given; [ ] = dose if it differs, or a comment. Unless noted, the call rests on the fitted dose curve; in most records, active means well fitted curve in the direction sought with a large enough effect; inconclusive means small, poorly fitted or top-dose-only effect, or another doubt; inactive means no such curve, though single readings can be large; an effect the other way counts as inactive or inconclusive.

SMILES	PLK1 PBD inh	hERG WT inh	MBNL1 CUG block	KCNH2 3.1 inh	CBFb-RUNX1 inh	VDR inhibitor	others
CCn1cc(CN2CCCC(C(=O)c3cccc(OC)c3)C2)c(C)n1 (stereo unspecified)	-7%	6	50µM*	-4	7%	-3%	MBNL1 TRFRET=?;MBNL1 AlphaScrn=-11%;Menin-MLL HTRF=-9%
COc1cc(/C=C/[N+](=O)[O-])ccc1O	19µM*	4	11%	?	9%[2.36 µM]	28µM*	VDR inh confirm=30*;VDR FP=?;VDR bla reporter=?;VDR viability=?
COC(=O)C1=C(c2ccc(F)cc2OCc2ccccc2)C[C@@H]2CC[C@H]1N2C(=O)NCCOc1ccc(OC)cc1	3%	2	/	-87*	/	-18%
CC[C@]12CCCN3CCC4(c5ccccc5NC4C(C(=O)O)C1)C32 (stereo partly specified)	/	/	/	/	-13%	-15%
Cc1ccsc1C(=O)C1CCCN(Cc2c(C)nn(C(C)C)c2C)C1 (stereo unspecified)	-3%	3	32µM*	7	16%	-10%	MBNL1 TRFRET=41µM*;MBNL1 AlphaScrn=-26%;Menin-MLL HTRF=-22%
O=C1Nc2ccccc2C2(CCN(CCc3ccc(C(F)(F)F)cc3)CC2)O1	/	/	/	/	?	2%
COc1ccc(CC2c3cc(OC)c(OC)cc3CCN2C)cc1O (stereo unspecified)	-1%	5	-2%	-3	1%[2.36 µM]	-19%
Nc1ccc2c(c1)Cc1ccccc1-2	-24%	2	-10%	-7	-4%	-20%
CCCN(CCC)c1c([N+](=O)[O-])cc(C(F)(F)F)cc1[N+](=O)[O-]	/	/	/	/	4%[21.7 µM]	11%
CN1CCC2(CC1)C(C#N)=C(N)NC(S)=C2C#N	?	-2	4µM*	-3	-19%	-19%	MBNL1 TRFRET=33µM*;MBNL1 AlphaScrn=1%;Menin-MLL HTRF=16µM*
CC1=CC2/C=C(\C)CCC(O)C(O)/C=C/C(=O)C23C(=O)NC(CC(C)C)C3C1C (stereo unspecified)	?	-17	-8%	5	8%	22µM*	VDR inh confirm=17*;VDR FP=?;VDR bla reporter=7.3µM*;VDR viability=15µM*
COC(=O)C1=C(c2ccc(F)cc2OCc2ccccc2)C[C@@H]2CC[C@H]1N2C(=O)NCCOc1ccccc1	7%	-10	/	-2	/	-9%
Cc1ccc(CN2CCCC(C(=O)c3sccc3C)C2)o1 (stereo unspecified)	-10%	13	1%	-7	2%	14%
COc1ccc2nc(NC(=O)CCc3nc(C4=CCN(C)CC4)no3)sc2c1	2%	2	20µM*	13	-7%	-14%	MBNL1 TRFRET=?;MBNL1 AlphaScrn=16µM*;Menin-MLL HTRF=?
COC(=O)C1=C(c2ccccc2OCc2ccccc2)C[C@@H]2CC[C@H]1N2C(=O)NCc1ccc(N(C)C)cc1	-1%	-13	/	-116*	/	-2%
COc1ccc(CN2C(=O)CC(=O)NC2=S)cc1	-17%	-6	-4%	30	-1%	14%
CN1Cc2c(ccc3c2OCO3)C2C(O)Cc3cc4c(cc3C21)OCO4 (stereo unspecified)	/	/	/	/	-5%[21.7 µM]	/
O=C(O)CCCCC1SCC2NC(=O)NC21 (stereo unspecified)	-11%	5	0.1µM*	-3	1.8µM*	6%	MBNL1 TRFRET=0.041µM*;MBNL1 AlphaScrn=0.0041µM*;Menin-MLL HTRF=0.015µM*
CC1CC[C@@]2(OC1)O[C@@H]1[C@@H](O)[C@H]3C4CC[C@H]5C[C@@H](O[C@@H]6O[C@H](CO)[C@H](O[C@@H]7O[C@H](CO)[C@@H](O)[C@H](O[C@@H]8OC[C@@H](O)[C@H](O)[C@H]8O)[C@H]7O[C@@H]7O[C@H](CO)[C@@H](O)[C@H](O[C@@H]8O[C@H](CO)[C@@H](O)[C@H](O)[C@H]8O)[C@H]7O)[C@H](O)[C@H]6O)[C@H](O)C[C@]5(C)C4CC[C@]3(C)[C@H]1[C@@H]2C (stereo partly specified)	/	/	/	/	-3%[21.7 µM]	-10%
COC(=O)C12C/C=C\Cc3ccccc3[C@@H]1CNC2=O (stereo partly specified)	/	/	/	/	-5%	9%
COc1c(O)c2c(=O)cc(OC)c3c4c(OC)cc(=O)c5c(O)c(OC)c(C[C@@H](C)OC(=O)c6ccccc6)c(c(c1C[C@@H](C)OC(=O)Oc1ccc(O)cc1)c23)c54	/	/	/	/	-13%	50µM*
O=S(=O)(/C(=C/c1ccc(C(F)(F)F)cc1)c1nc2ccccc2[nH]1)c1ccccc1	0%	0	-6%	-1	-2%	16µM*	VDR inh confirm=3.8*;VDR FP=?;VDR bla reporter=2.3µM*;VDR viability=8.2µM*
